From PubChem BioAssay
Rtt109 Vps75: inhibitors of Candida albicans Rtt109/Vps75 histone acetyltransferase. Q5AAJ8. purified Rtt109/Vps75, ThioGlo CoA-SH fluorescence, 4 h. inhibition, % at 34.9 µM. hit rate 0.16% among 330,000. AID 540336;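 active = inhibition of at least 50% in every replicate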
ALR H2O2 inh: inhibitors of human sulfhydryl oxidase ALR | inhibition, % (concentration not given with the values) | P55789 | AID 485317 | hit rate 3.8% among 290,000 | purified ALR, DTT oxidation, H2O2 HRP-luminol luminescence;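 active = mean replicate inhibition above about 79%, with every replicate also reaching it, limit read from the data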
Target sequence (P55789 whole entry, looked up): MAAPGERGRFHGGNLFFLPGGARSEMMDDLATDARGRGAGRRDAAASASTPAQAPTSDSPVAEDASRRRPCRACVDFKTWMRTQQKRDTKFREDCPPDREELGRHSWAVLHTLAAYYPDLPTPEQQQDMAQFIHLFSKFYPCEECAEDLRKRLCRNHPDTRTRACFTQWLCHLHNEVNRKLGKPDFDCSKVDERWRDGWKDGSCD
PRMT1 inh: PRMT1 (human) inhibition, primary screen. recombinant PRMT1, activity-based probe fluorescence polarization. Q99873. AID 652257. hit rate 1.3% among 370,000. inhibition, % at 2.79 µM;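 active = inhibition above about 21% made by adding two undisclosed values, limit read from the data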
Target sequence (Q99873 whole entry, looked up): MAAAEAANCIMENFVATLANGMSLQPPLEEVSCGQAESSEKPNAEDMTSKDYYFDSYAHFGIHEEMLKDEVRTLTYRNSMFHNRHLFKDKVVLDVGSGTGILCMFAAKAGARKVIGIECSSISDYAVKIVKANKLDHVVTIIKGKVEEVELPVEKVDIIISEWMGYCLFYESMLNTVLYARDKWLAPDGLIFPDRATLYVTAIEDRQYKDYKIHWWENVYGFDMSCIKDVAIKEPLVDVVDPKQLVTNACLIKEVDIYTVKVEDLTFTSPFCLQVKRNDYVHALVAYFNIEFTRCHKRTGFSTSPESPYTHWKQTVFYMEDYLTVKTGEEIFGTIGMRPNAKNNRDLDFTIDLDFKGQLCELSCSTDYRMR
LANA-H2A inh: blocks KSHV LANA binding to histone H2A/H2B | cell-free LANA-H2A/H2B peptide, fluorescence polarization | inhibition, % (concentration not given with the values) | hit rate 0.6% among 320,000; in the data active = inhibition mostly above about 10%, no sharp cut-off; inactive = mostly below about 6.7%
rCAG binder: r(CAG) repeat RNA binding. TO-PRO-1 dye displacement fluorescence. inhibition, % at 3 µM. hit rate 1.3% among 370,000. AID 651821;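 active = inhibition above the plate cutoff, the mean of all test compounds on that plate plus 3 SD, cut at about 35% in these data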;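 note: 0% = DMSO alone and 100% = 100 µM mitoxantrone as full dye displacement; higher means more dye released from RNA so lower well fluorescence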
ABHD5-PLIN5 inh: inhibitors of human ABHD5-perilipin-5 interaction | Split G. princeps luciferase complementation, luminescence, 4 h | inhibition, % at 4 µM | hit rate 0.78% among 360,000 | AID 602281;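 active = inhibition above the mean inhibition across every tested compound plus 3 SD, cut at about 22% in these data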;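 note: 0% = DMSO only wells and the 100% control is not disclosed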
* = called active by the depositor; i = inactive; ? = inconclusive; nt = not tested or not shown. Most compounds without a hit are left out; they make up all but 5.9% or so of the library.

SMILES | Rtt109 Vps75 | ALR H2O2 inh | PRMT1 inh | LANA-H2A inh | rCAG binder | ABHD5-PLIN5 inh
CCn1c(N)c(C(=O)NCCOC)sc1=S | 5 | 100* | 9 | -8 | 2 | -5
O=C(Cc1c[nH]c2ccccc12)Nc1ccc(Nc2cccnc2)c(-c2ccc(-c3ccccc3)cc2F)c1 | nt | nt | 9 | nt | 18 | nt
C#CCN1CC(N(C)CCOC(=O)c2ccc(C(C)(C)C)cc2)CS1(=O)=O (stereo not given) | nt | nt | 6 | nt | 0 | nt
COc1ccc(NC(=O)CC2C(=O)N(c3ccc(OC)cc3)C(=O)N2C(C)C)cc1 (stereo not given) | 0 | -32 | -1 | -1 | -2 | 3
Cc1c(N=Cc2ccc[nH]2)c(=O)n(-c2ccccc2)n1C | 4 | 97* | -2 | 1 | -2 | 3
COC(=O)C(C(=O)OC)C(CC(=O)c1ccc(C)cc1)c1cc(OC)c(OC)c(OC)c1 (stereo not given) | 1 | 97* | 2 | 1 | -8 | -2
CCCCCCCCN1C(=O)[C@@H](CC(=O)NCCCOCCCC)C[C@@]2(C(=O)OC)C1=C[C@H](COCc1ccccc1)O[C@@H]2C | nt | nt | 2 | nt | 7 | nt
COc1cc(C(=O)N/N=C(\Cc2ncc[nH]2)c2ccccc2)cc(OC)c1OC | -5 | 20 | 1 | -6 | 4 | 6
CC(NC(=O)CCNC(=O)N1CCn2c1nc1ccccc12)c1ccccc1 (stereo not given) | -10 | 97* | 4 | 3 | -4 | 3
O=C(N/N=C/c1ccccn1)C1CC1 | -3 | 4 | -2 | 4 | 0 | 7
CSCC(O)Cn1[nH]c(=O)c2cc(Cl)c(Cl)cc2c1=O (stereo not given) | 2 | -1 | -1 | 16* | 2 | 2
CCCCc1c(-c2ccc(OC)cc2)ncn1CCc1ccccc1OC | nt | nt | 0 | nt | 0 | -2
Cc1ccc(-c2csc(N=C(N)N)n2)c(C)c1 | nt | 68 | -3 | -3 | 7 | 3
O=C(NNC(=S)Nc1ccccc1)c1ccc2ncccc2c1 | 2 | 78* | -2 | -1 | 7 | -2
C=CCN1C(=O)[C@H](CC(=O)N2CCCCC2)[C@@]2(C(=O)OCC)CCCC=C12 | nt | nt | 0 | nt | -1 | nt
Fc1c(F)c(F)c(N/N=C/c2c[nH]c3ccccc23)c(F)c1F | 14 | 12 | 7 | -3 | 34 | -2
Cc1ccc(-c2noc(C3CCCN(C(=O)c4cccc(F)c4)C3)n2)cc1 (stereo not given) | -10 | -18 | -2 | 16* | -7 | -3
CC1(C)CC(=O)C2=C(C1)Nc1ccccc1NC2c1cccnc1 (stereo not given) | 5 | ? | 3 | -1 | -2 | 2
CC(C)n1c(NCc2cccs2)nc2ccccc21 | -6 | 98* | -1 | -2 | -2 | -3
CCOC(=O)c1sc2cc([N+](=O)[O-])cc(SCC(=O)OC)c2c1N | 17 | -100 | 23* | -3 | 21 | 6
COC(=O)/C=C1\N/C(=N\c2nc(C)cc(C)n2)N(c2ccccc2)C1=O | nt | 97* | -2 | -3 | 0 | 12
Cc1cccc(C)c1N1CCN(c2n[nH]c(N)n2)CC1 | 7 | 96* | -5 | 3 | -3 | 4
S=C(c1ccc(N2CCCC2)cc1)N1CCCCC1 | 3 | 99* | 1 | 3 | 3 | 1
CC(c1ccc2ccccc2c1)c1ccccc1C(=O)O (stereo not given) | nt | nt | 1 | nt | 8 | -6
CCOC(=O)C1CCCN(C(=O)Cn2cnc3c2c(=O)n(C)c(=O)n3C)C1 (stereo not given) | nt | -15 | -2 | -4 | -4 | -1
SMILES | Rtt109 Vps75 | ALR H2O2 inh | PRMT1 inh | LANA-H2A inh | rCAG binder | ABHD5-PLIN5 inh
COc1ccccc1N1C(=O)CC(N2CCc3ccccc32)C1=O (stereo not given) | -4 | 41 | 5 | -5 | 21 | 6
CN1CCCCC(NC(=O)CSc2ccccc2)C1=O (stereo not given) | nt | nt | 0 | nt | 1 | nt
Cc1cccc(-n2c(-c3ccncc3)n[nH]c2=S)c1 | -1 | 91* | 6 | 2 | 5 | 4
CC(=O)Oc1[nH]c(=O)c2cccc3c2c1CCC3 | nt | nt | 7 | nt | 3 | -7
COc1cccc2c1-c1c(O)cccc1C2=O | 9 | nt | -2 | 2 | 4 | 4
CC1(c2nnnn2-c2ccc3c(c2)OCCO3)CSCC(=O)N1CCc1c[nH]c2ccccc12 (stereo not given) | nt | nt | -1 | nt | 12 | nt
Cc1ccc(C(=O)Nc2nnc(S(=O)(=O)N3CCN(c4ccc(F)cc4)CC3)s2)cc1 | 4 | -3 | 1 | -6 | 9 | -2
COc1ccc(N2C(=O)c3n[nH]c(C(C)C)c3C2c2ccccc2)cc1 (stereo not given) | nt | nt | -1 | nt | -1 | nt
O=S(=O)(Nc1cc(Sc2cccc3cccnc23)c(O)c2ccccc12)c1ccc(F)cc1 | nt | nt | 73* | 4 | 16 | nt
FC(F)(F)c1cc(-c2ccco2)nc(NCc2ccccc2)n1 | 8 | 98* | 13 | 6 | 2 | 0
CCN1Cc2nnn(Cc3ccccc3)c2-c2ccccc2S1(=O)=O | nt | nt | 0 | nt | 0 | nt
Cn1cccc1/C=C1\SC(=Nc2ccc(O)cc2)NC1=O | -2 | 99* | 6 | 1 | 7 | 12
CSc1nsc(SCC(=O)Nc2c(C)n(C)n(-c3ccccc3)c2=O)n1 | 0 | -4 | 22* | 0 | -2 | -8
C=CCN1CCc2c(cc(O)c(O)c2Cl)C(c2ccccc2)C1 (stereo not given) | 15 | 99* | 2 | 3 | 6 | 6
CCCNC(=O)NC(=O)CSc1nnc(-c2c[nH]c3ccccc23)o1 | -2 | -3 | -1 | 1 | 4 | 1
C[C@H]1[C@@H](NC(=O)C2CCOC2)CC[C@@]23CCCN2C(=O)CCC[C@@H]13 (stereo not given in full) | nt | nt | -1 | nt | nt | nt
Oc1ccccc1-c1nc(NCCN2CCOCC2)c2ccccc2n1 | 13 | -3 | 1 | -2 | 11 | 22*
COc1ccc(/C=N/NC(=O)CSCc2ccc([N+](=O)[O-])cc2)cc1OC | -16 | 16 | 4 | 0 | -3 | 2
COc1ccc(NC(=O)CSc2ccc3c(c2)OCCO3)cc1 | 5 | 98* | 5 | -4 | -1 | -5
COc1ccccc1N1CCN(C(=O)CCNS(=O)(=O)c2cc(Br)cnc2N)CC1 | 10 | 99* | 4 | -5 | -1 | 10
CCN1CCc2c(sc(NC(=O)Cc3ccccc3)c2C(N)=O)C1 | 0 | -2 | 3 | -8 | -2 | -4
COc1ccc(/C=N/S(=O)(=O)c2cccs2)cc1 | 5 | 0 | -3 | 3 | -2 | 5
C=CCn1c(C)c(C(C)=O)cc(NC(=O)c2ccccc2)c1=O | -1 | 3 | -2 | 1 | -2 | -1
CC(C)N1CCCCC(NC(=O)c2cccc(C(F)(F)F)c2)C1=O (stereo not given) | nt | nt | -1 | nt | -1 | nt
Cc1cc(Br)c2nc(-c3ccccc3)c(Cc3cccc(Cl)c3)n2c1 | nt | nt | -4 | nt | 10 | -8
O=C(CSCc1cnn(-c2ccccc2)c1-n1cccc1)NCc1ccccn1 | -7 | 81* | -1 | -2 | -3 | 4
Cc1ccc(-n2c(-c3cccnc3)n[nH]c2=S)c(C)c1 | nt | 84* | 0 | -3 | -2 | 4
